Source: ChEMBL document CHEMBL1201862, “PubChem BioAssay data set” (2004)
Among all 400,000 compounds or so, about 2,100 (0.53%) were called active. About 14% were inconclusive and are not listed. How the calls were made is not given here. The sample as a whole holds a higher share of actives than the screen did.

Target: Ataxin-2 (Homo sapiens) (UniProt Q99700)
Assay: qHTS for Inhibitors of ATXN expression.
Type: functional

Chain of Ataxin-2 (Homo sapiens) (Q99700 whole entry): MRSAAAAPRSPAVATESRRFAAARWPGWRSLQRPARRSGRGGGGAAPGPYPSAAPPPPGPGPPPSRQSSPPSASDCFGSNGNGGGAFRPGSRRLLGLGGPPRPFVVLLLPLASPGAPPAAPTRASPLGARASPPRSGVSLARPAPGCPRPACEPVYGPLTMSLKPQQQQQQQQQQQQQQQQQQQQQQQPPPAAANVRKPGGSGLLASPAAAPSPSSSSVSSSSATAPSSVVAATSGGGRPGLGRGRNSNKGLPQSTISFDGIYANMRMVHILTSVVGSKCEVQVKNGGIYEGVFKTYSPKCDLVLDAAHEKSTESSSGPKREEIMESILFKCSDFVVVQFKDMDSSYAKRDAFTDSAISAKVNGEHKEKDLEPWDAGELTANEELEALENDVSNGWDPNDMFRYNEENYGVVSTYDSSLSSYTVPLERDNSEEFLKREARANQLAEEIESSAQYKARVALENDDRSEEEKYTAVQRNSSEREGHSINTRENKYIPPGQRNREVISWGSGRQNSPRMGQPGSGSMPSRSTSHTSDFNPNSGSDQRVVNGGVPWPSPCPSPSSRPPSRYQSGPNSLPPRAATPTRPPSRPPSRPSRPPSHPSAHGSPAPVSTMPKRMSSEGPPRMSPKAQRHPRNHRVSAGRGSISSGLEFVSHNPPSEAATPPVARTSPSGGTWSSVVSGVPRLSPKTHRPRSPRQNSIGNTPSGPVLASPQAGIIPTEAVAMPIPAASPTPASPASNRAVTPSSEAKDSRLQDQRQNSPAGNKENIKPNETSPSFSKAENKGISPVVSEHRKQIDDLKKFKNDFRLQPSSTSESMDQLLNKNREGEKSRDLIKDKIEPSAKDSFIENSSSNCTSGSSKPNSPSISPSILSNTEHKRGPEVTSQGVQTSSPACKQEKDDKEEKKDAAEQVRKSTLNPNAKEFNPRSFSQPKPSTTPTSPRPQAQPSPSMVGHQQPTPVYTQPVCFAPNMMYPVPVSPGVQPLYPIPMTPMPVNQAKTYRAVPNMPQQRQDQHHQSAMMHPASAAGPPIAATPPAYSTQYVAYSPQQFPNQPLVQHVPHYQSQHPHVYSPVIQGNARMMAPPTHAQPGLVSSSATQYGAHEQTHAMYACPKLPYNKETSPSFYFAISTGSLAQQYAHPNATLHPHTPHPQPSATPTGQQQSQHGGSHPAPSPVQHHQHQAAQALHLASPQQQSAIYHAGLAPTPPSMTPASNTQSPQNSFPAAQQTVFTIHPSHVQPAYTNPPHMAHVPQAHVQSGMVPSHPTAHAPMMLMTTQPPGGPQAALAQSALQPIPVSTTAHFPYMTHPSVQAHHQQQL

| Compound | Potency |
| --- | --- |
| O=S(=O)(Nc1cc2nc3ccccc3nc2n1Cc1ccccc1)c1ccc(Cl)cc1 | inactive |
| COc1cc2nc(N3CCN(c4cc(C)ccc4C)CC3)nc(N)c2cc1OC | 39.8 µM (active) |
| Nc1nnnn1/N=C/c1cc(Cl)cc(Cl)c1O | inactive |
| CC1CCCN(C(=S)SCC(=O)c2cc(Br)cc(Br)c2O)C1 (stereo unspecified) | inactive |
| O=C(O)c1cc2c(ncc3c(=O)n(-c4ccccc4)[nH]c32)s1 | inactive |
| NC(=O)c1sc2nc(-c3ccccc3)ccc2c1N | inactive |
| COC(=O)Cc1csc(N/C=C2/C(=O)N(c3cccc(C(F)(F)F)c3)C(=O)c3ccccc32)n1 | inactive |
| O=C(CC1N=C2c3ccccc3N=C(SCC(=O)Nc3cccc(C(F)(F)F)c3)N2C1=O)NCc1cccs1 (stereo unspecified) | 39.8 µM (active) |
| CCN(CC)C(=O)CSC(Nc1cccc(F)c1)=C(C#N)C#N | inactive |
| O=C(Cn1cnc2ccccc21)N1CCN(S(=O)(=O)c2ccccc2)CC1 | inactive |
| Cc1cccc(C(=O)/N=c2/c(C#N)cc3c(=O)n4cccc(C)c4nc3n2Cc2ccco2)c1 | inactive |
| Cc1cc2nc(-c3cccnc3O)[nH]c2cc1C | inactive |
| CC(=O)Nc1cc[n+](CC(=O)c2cccc([N+](=O)[O-])c2)cc1 | inactive |
| COc1cc2cc(C(N)=O)c(N)nc2cc1OC | inactive |
| O=C1CC(c2cccc(Br)c2)C2=C(COC2=O)N1 (stereo unspecified) | inactive |
| O=C(Cn1sc2ccccc2c1=O)Nc1ccccc1 | 39.8 µM (active) |
| CN(C)CCN(Cc1cc2cc3c(cc2nc1O)OCO3)C(S)=NCC1CCCO1 (stereo unspecified) | inactive |
| Oc1ccc(-c2onc3ccc(Cl)cc23)cc1 | inactive |
| Nc1nc(CCl)nc(Nc2ccccc2)n1 | 28.2 µM (active) |
| CCc1cccc2c1Sc1ccccc1CC2N1CCNCC1 (stereo unspecified) | 39.8 µM (active) |
| CCn1nc(C)c(/C=N/NC(=O)c2nc3nc(C)cc(C)n3n2)c1C | inactive |

| Compound | Potency |
| --- | --- |
| CCOC(=O)N1CCC(NS(=O)(=O)c2ccc(C)cc2)CC1 | inactive |
| CN(Cc1ccccc1)S(=O)(=O)c1ccc(N2CCOCC2)nc1 | inactive |
| CCOC(=O)c1c(NC(=O)c2nn(C)cc2[N+](=O)[O-])sc(C)c1C | inactive |
| Cc1cc(C(=O)NCCN2CCOCC2)c2ccccc2n1 | inactive |
| CC(Nc1nc(-c2ccc(F)cc2)cs1)c1nc2cc(C(F)(F)F)ccc2n1CCCO (stereo unspecified) | 22.4 µM (active) |
| CCCc1cc(NCCOCCO)n2c(nc3ccccc32)c1C#N | inactive |
| CC(C)C[C@H]1CNC(=S)N1C[C@H]1CCCN1C[C@H](CC(C)C)N1C[C@H](Cc2ccc(O)cc2)N(CC2CCCCC2)C1=S | 35.5 µM (active) |
| COc1ccccc1C(=O)NCCC(=O)N1CCN(S(=O)(=O)c2cccc(Cl)c2)CC1 | inactive |
| O=C1/C(=C\NCc2ccccn2)c2ccccc2C(=O)N1c1ccccc1Cl | inactive |
| COc1ccc(C)cc1NC(=O)CN(C)S(=O)(=O)c1ccc2c(c1)CC(C)N2C(C)=O (stereo unspecified) | inactive |
| CCCCNc1c(-c2ccc(OC)c(Sc3ccc(OC)cc3)c2)nc2cnccn12 | inactive |
| COc1ccc2c(c1)CCC1=C2N=C(S)NC1c1ccc(N(C)C)cc1 (stereo unspecified) | inactive |
| COC(=O)c1cccc(OCCCN2CCC(C(O)(c3ccccc3)c3ccccc3)CC2)c1 | 35.5 µM (active) |
| COc1cc(C=C2C(=O)C=CC2=O)ccc1O | 14.1 µM (active) |
| CC1CCCC(C)N1C(=O)COC(=O)C12CC3CC(CC(Cl)(C3)C1)C2 (stereo unspecified) | inactive |
| O=C(/C=C/c1cn(CC(O)CN2CCCCC2)c2ccccc12)c1ccccc1 (stereo unspecified) | inactive |
| COCc1cc(C)nc2sc(C(=O)Nc3ccc(OC(F)(F)F)cc3)c(N)c12 | inactive |
| Cc1c(O)ccc2c(-c3ccccc3)cc(=O)oc12 | inactive |
| CCn1cc(CN2CCCC(CNS(=O)(=O)c3cccc4cccnc34)C2)cn1 (stereo unspecified) | 3.16 µM (active) |
| Cc1ccccc1NS(=O)(=O)c1nnc(NC(=O)c2ccccc2C)s1 | inactive |
| Cc1cc(-c2onc3ccc(Cl)cc23)ccc1O | inactive |

| Compound | Potency |
| --- | --- |
| CCCN1C(=O)c2cccc3c(N4CCCCC4)ccc(c23)C1=O | inactive |
| COc1ccc([C@H]2/C=C\CN(C(=O)CC(C)(C)C)[C@@H](C)C(=O)N2Cc2ccc(F)cc2)cc1 | 35.5 µM (active) |
| CCNc1nc(NCC)nc(N/N=C(\C)c2ccc(OC)cc2)n1 | inactive |
| CCN(CCCNC(=O)c1cc(Nc2ccc(OC)cc2)nc2ccccc12)c1cccc(C)c1 | inactive |
| Cc1ccc2oc(=O)c(S(=O)(=O)c3ccc(F)cc3)cc2c1 | inactive |
| CCN(C(=O)CSc1nc2n[nH]c(C)c2c(=N)n1-c1cccc(OC)c1)c1cccc(C)c1 | 22.4 µM (active) |
| O=C(/C=C/c1cccc([N+](=O)[O-])c1)n1cnc2ccccc21 | 20 µM (active) |
| O=S(=O)(Nc1nc2ccccc2nc1Cl)c1ccc(Cl)cc1 | inactive |
| S=C(c1ccc(-c2ccc(Br)cc2)o1)N1CCOCC1 | inactive |
| CCCc1cc(=O)oc2c(CN3CCCC3)c(O)c(Cl)cc12 | inactive |
| CCOC(=O)c1c(C)[nH]c2c1-c1ccccc1C(=O)C2=O | 2.82 µM (active) |
| C[C@H](O)[C@@H]1C(=O)N2CCc3c([nH]c4ccccc34)[C@@H]2C[C@@H]1N(C)C(=O)c1ccco1 | inactive |
| CCC[C@H](CN[C@@H](CNC)[C@H](C)CC)NCCc1cc(C(F)(F)F)cc(C(F)(F)F)c1 | 25.1 µM (active) |
| O=C(O)Cc1sc(Nc2ccccc2)nc1-c1ccccc1 | inactive |
| Cc1ccc(S(=O)(=O)N2CCCCC2)cc1C(=O)N(C)CC(=O)Nc1ccc(Cl)c(C(F)(F)F)c1 | 35.5 µM (active) |
| CCc1ccc(-c2cc(C(F)(F)F)n3nc(C(=O)Nc4c(C)nn(Cc5ccc(F)cc5)c4C)cc3n2)s1 | inactive |
| O=C(CCSc1ccc(Br)cc1)c1ccc(O)cc1 | 39.8 µM (active) |
| Cc1ccc(C(=O)Nc2ccc(S(=O)(=O)Nc3ncccn3)cc2)cc1[N+](=O)[O-] | inactive |
| Cc1cc(NS(=O)(=O)c2ccc(NC(=O)c3cc4cc(Br)ccc4oc3=O)cc2)no1 | inactive |
